Structures are written as SMILES. A number with no mark means an inactive call. Activity calls are given as the source filed them.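 The calls were made as follows: active = growth inhibition above 50% at the single 2 µM test dose, taken to imply half-maximal potency below 2 µM; inactive = the rest.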

A short description of the test: antimalarial activity against Dd2 strain (AID 2302).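 Also: 0% = DMSO untreated growth and 100% = chloroquine plus artemisinin killed control.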 As to conditions: P. falciparum Dd2 in RBCs, LDH growth readout, 72 h; at 2 µM; active compounds read high.
Consider `c1ccc(CCNCc2cccc(-c3ccc(CNc4ccc5ncccc5c4)cc3)c2)cc1`, for which the growth inhibition was 27%.
The figure for `CC(C)(C)Oc1ccc(C[C@@H]2NC3(C(=O)N(Cc4ccc(Cl)c(Cl)c4)c4ccccc43)C3C(=O)N(c4ccc(Br)cc4)C(=O)C32)cc1` (stereo not given in full) is 25%.
The value for `CCOc1ccccc1CNc1nccc(NCCc2cn(C)c3ccccc23)n1` was 62% (active).
With `COc1ccc(CNCc2ccsc2)cc1-c1ccc(OC)c(S(=O)(=O)NCCN2CCCC2)c1`, the growth inhibition is 62% (active).
Turning to `COC1CCC(C(=O)Nc2ccc(-c3cccc(-c4nc5c(C)cccc5[nH]4)c3)cc2)CC1` (stereo not given), the growth inhibition is 60% (active).
In the case of `CC(C)c1ccc(-c2noc(SCC(=O)N3CCCCC3C)n2)cc1` (stereo not given), the growth inhibition was 92% (active).
The value for `COc1cc(OC)c(NC(=O)Nc2ccnc3ccccc23)cc1Cl` was 9%.
The value for `CCn1c2c(c(=N)c3ccccc31)CCC2` was 61% (active).
The value for `CC(=O)Nc1ccc(S(=O)(=O)Nc2c(C)cc(Cc3cnc(N)nc3N)cc2C)cc1` was -1%; that for `O=C(CCn1c2ccccc2c2ccccc21)NN=Cc1ccco1` was -3%.
Consider `COc1cc(CCN=C(N)/C=C/c2ccc(Cl)cc2)ccc1Cl`, for which the growth inhibition is 16%.
The value for `CC(C)CC(NC(=O)c1cccc(OCCN2CCOCC2)c1)C(=O)NC(/C=N/NC(=O)c1ccccc1)CCc1ccccc1` (stereo not given) was 88% (active); that for `O=C(/C=C/c1c(Cl)cccc1Cl)NC1CCC(CN2CCC(c3c[nH]c4ccncc34)CC2)CC1` (stereo not given) was 100% (active); that for `CN1CCC(Oc2ccc(CN3CC[C@H](NC(=O)c4ccc(F)c(F)c4)C3)c3ccccc23)C1` (stereo not given in full) was 27%.
The value for `O=C(/C=C/c1ccc2ccccc2c1)NCC1(c2ccc(-c3ccccc3)cc2)CCOCC1` was 34%.
The figure for `CC1(C)N=C(N)N=C(N)N1OCc1cccs1` is -1%; for `CC(C)c1cn2c3c(cc(C(=O)N[C@@H](Cc4ccccc4)[C@H](O)CNC4CCOCC4)cc13)N(C)S(=O)(=O)CC2` it is 99% (active).
Consider `COc1ccc2nccc([C@@H](O)CN3CCC(NC(=O)/C=C/c4ccc5[nH]c(=O)ccc5c4)CC3)c2c1`, for which the growth inhibition was 83% (active).
For the compound `Cc1ccc(C(=O)NC2CCN(CCNC(=O)Nc3cc(C)nc4ccccc34)CC2)cc1`, the growth inhibition was 76% (active).
The value for `CCOC(=O)c1ccc2nc(-c3ccc(C(=O)NC4CCN(Cc5ccccc5)CC4)s3)[nH]c2c1` was 95% (active); that for `COc1ccc(C(=O)Nc2cc(Br)c3c(c2)CNCC3)cc1C(F)(F)F` was 4%.
The figure for `C=CCn1c(Sc2ccc(C#N)c([N+](=O)[O-])c2)nnc1-c1ccc(OC)cc1` is 74% (active).
The value for `CC(C)c1ccc2[nH]c(C(=O)NC3CCC(N4CCCc5ccc(C#N)cc5C4)CC3)cc2c1` (stereo not given) was 27%; that for `OC[C@H](Nc1nc(C(Oc2ccccc2)c2ccccc2)nc2[nH]ncc12)c1ccccc1` (stereo not given in full) was 45%.
As for `COc1ccccc1-n1c(-c2ccc3ccccc3c2)csc1=NC(=O)c1ccccc1`, the growth inhibition is 79% (active).
The value for `CN(C)Cc1c(O)ccc2[nH]c(-c3ccc(OC(F)(F)F)cc3)nc12` was 97% (active).
The figure for `COc1ccc(CN2CCC(N3CCc4cc(NC(=O)c5cc(C)on5)ccc43)C2)cc1Cl` (stereo not given) is 91% (active); for `CCN(CC)CCNc1ccc(Nc2ccnc3cc4ccccc4cc23)cc1` it is 99% (active); for `c1cncc(CCNCc2cccc(-c3ccc(-c4nc5ccccc5[nH]4)s3)c2)c1` it is 97% (active).
Take `CNC(=O)c1cc(Nc2nnc(-c3ccc(C)c(S(=O)(=O)NC4CCCCC4)c3)c3ccccc23)ccc1OC`: the growth inhibition is 61% (active).
The value for `OC1CCCN(Cc2ccc(-c3ccc(-c4nc5ccc(F)cc5[nH]4)cc3)cc2)C1` (stereo not given) was 79% (active); that for `Cc1cccc(CN2CCCN(Cc3ccc(C(=O)Nc4ccc(C)c(F)c4)cc3)CC2)c1` was 3%; that for `Cn1cncc1C(=O)Nc1cccc(-c2ccc(-c3nc4ccc(F)cc4[nH]3)cc2)c1` was 31%.
For `CSc1ccccc1NC(=S)NC1CCN(CCCCCNC(=O)/C=C/c2ccc(Cl)c(Cl)c2)CC1`, the growth inhibition is 27%.
The figure for `NC(=O)C1Cc2ccccc2CN1CC(=O)Nc1ccccc1Sc1ccccc1` (stereo not given) is 99% (active); for `Cc1nc(/N=C(\N)NC(=O)NC2CCCCC2)nc2ccccc12` it is 99% (active).
The value for `Fc1ccc(-c2cncc(Nc3ccncc3)n2)cc1` was 11%.
On to `Cc1ccc(Nc2nc(C)cc(NC3CCCC3)n2)cc1`, for which the growth inhibition is 89% (active).
On to `O=C(Nc1cccc(CN2CCCN(Cc3ccsc3)CC2)c1)c1cc2ccccc2s1`, for which the growth inhibition was 29%.
The value for `CCc1cccc(OCC2CCCN(c3ccc(C(=O)NC4CC4)cn3)C2)c1` (stereo not given) was 73% (active).

(Values after PubChem BioAssay.)
